# This is a sample that favours compounds with a hit; in the whole collection about 5.5% have one here.
# Gal4-VP16 FLuc: inhibits Gal4-VP16 luciferase reporter, ROR gamma counter-screen; Potency, µM (titrated, usually from 53.6 µM), for inactives: at the highest dose activity, negative = inhibition, actives largely listed as inhibitors; 310,000 compounds, 3.5% hits; Drosophila S2 Gal4-VP16 UAS-luciferase, luminescence, 20 h;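 note: Gal4-VP16 expression switched on by copper sulfate through the metallothionein promoter; % is set by controls: 0 for no effect and ±100 for the full control effect; nearly all actives have a fitted effect of over 50% in size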
# RORg inh: ROR gamma (mouse) transcription inhibition; AID 2551; 310,000 compounds, 5.4% hits; Potency, µM (doses to about 53.6 µM), without a hit: at the top dose activity change, negative = inhibition, most hits filed as inhibitors; Drosophila S2 Gal4-RORgamma UAS-luciferase reporter, 20 h; note: % is set by controls: 0 for no effect and ±100 for the full control effect; nearly all actives have a fitted effect of over 60% in size
# Target sequence (P51450 whole entry, looked up, the tested form may be a part): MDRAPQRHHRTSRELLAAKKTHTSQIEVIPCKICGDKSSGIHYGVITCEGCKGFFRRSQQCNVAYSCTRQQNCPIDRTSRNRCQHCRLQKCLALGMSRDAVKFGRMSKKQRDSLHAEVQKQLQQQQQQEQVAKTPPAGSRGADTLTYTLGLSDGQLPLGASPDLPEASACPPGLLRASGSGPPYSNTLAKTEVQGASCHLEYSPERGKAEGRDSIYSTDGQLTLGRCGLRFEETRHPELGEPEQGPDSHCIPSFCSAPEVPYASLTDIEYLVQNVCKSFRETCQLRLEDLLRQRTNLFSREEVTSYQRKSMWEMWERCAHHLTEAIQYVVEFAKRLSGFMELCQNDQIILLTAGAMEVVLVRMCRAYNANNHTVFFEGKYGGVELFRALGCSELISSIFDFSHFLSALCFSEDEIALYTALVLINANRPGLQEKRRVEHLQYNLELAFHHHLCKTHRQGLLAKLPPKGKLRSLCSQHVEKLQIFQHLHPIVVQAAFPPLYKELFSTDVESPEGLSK
#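 Drosophila S2 cells stably expressing Gal4-DBD/mouse RORγ fusion under metallothionein promoter plus UAS-luciferase; compound 1 h, then 700 uM CuSO4 induction for 20 h at ambient temperature; inhibition read as reduced luminescence.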
# Mito fusion yeast: blocks mitochondrial division or promotes mitochondrial fusion | S. cerevisiae fusion-defective mutant growth rescue, CellTiterGlo 48 h | Potency, µM (top dose mostly 46.1 µM), for the others: at the highest dose growth rescue (activation), most hits filed as activators | 320,000 compounds, 0.23% hits | AID 485298; note: % of control where 0% means no effect; nearly all actives have a fitted effect of over 45% in size
#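 Compounds are tested for their ability to restore growth of mitochondrial fusion-defective yeast strains at non-permissive 37C in YPEG medium over 48 hours. Viability is quantified by luciferase luminescence.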
# Integrin act MD: activators of alpha7 integrin expression for muscular dystrophy | alpha7betagal myoblasts, beta-gal FDG fluorescence, 48 h | Potency, µM (top dose mostly 38.3 µM), inactives show top-dose activation, hits mostly activators | 350,000 compounds, 0.064% hits;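 note: 100% = response of the positive control SU9516; nearly all actives have a fitted effect of over 60% in size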
#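 Alpha7betagal+/- myoblasts (passage 13) were plated 16-24 hr, then exposed to compounds (1:260 dilution of DMSO stock) for 48 hours at 37C. After MPER lysis, β-galactosidase reporter activity was read as FDG fluorescence (ex 480/em 540) after 30 minutes.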
# BCR signal inh: inhibitors of chronic active B-cell receptor signaling; ABC-DLBCL IkBa-CBG/CBR reporter, luminescence ratio, 4 h; Potency, µM (series often up to 46.1 µM), without a hit: at the top dose activity change, negative = inhibition, most hits filed as inhibitors; 340,000 compounds, 0.05% hits; active = well fitted inhibition curve with a large enough effect in the signal ratio, with a control signal flat, not every such curve was filed as active; inconclusive = small, poorly fitted or top-dose-only effect, or effect the other way, or a change in a side signal; the % refers to the signal ratio;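 note: plate controls were basal doxycycline-induced cells for no effect and cells given 10 µM MG132 for full effect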
#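 Concentration-response series (up to 46 uM) were applied to TMD8 dual-reporter cells for 4 h at 37C with doxycycline. Green/red ratio, after filter-overlap correction, defined %Activity; red signal alone was normalised to basal cells and zero luminescence.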
# uPA generation: inhibitors of cell surface uPA generation | cell surface uPA generation assay, qHTS | Potency, µM (doses to about 38.3 µM), for inactives: top-dose activity change, negative = inhibition, actives largely listed as inhibitors | 330,000 compounds, 0.31% hits; active = well fitted inhibition curve with a large enough effect; inconclusive = small, poorly fitted or top-dose-only effect; inactive = no such curve, though single readings can be large or run the other way; tested in mouse RAW 264.7 cells; note: % is set by controls: 0 for no effect and ±100 for the full control effect; nearly all actives have a fitted effect of over 55% in size
# Active calls of the source: *; u = inconclusive; x = no result given; [ ] = remark or other dose. Unless noted, calls come from the whole dose curve; as a rule, active = well fitted curve in the direction sought with a large enough effect; inconclusive = small, poorly fitted or top-dose-only effect, or another doubt; inactive = no such curve, though single readings can be large; an effect the other way counts as inactive or inconclusive. Potency is the fitted concentration of half-maximal effect.
SMILES,Gal4-VP16 FLuc,RORg inh,Mito fusion yeast,Integrin act MD,BCR signal inh,uPA generation
CC(C)C(=O)Nc1ccc(C(=O)N/N=C/c2cc(Br)cc(Br)c2O)cc1,u,u,10%,-60%,-4%,-2%
CCOC(=O)c1ccc(-c2ccc(-c3cc(=O)oc4cc(OC)c(OC)c(OC)c34)cc2)cc1,-7%,4%,x,0%,-2%,16%
COc1ccc(N2C(=O)[C@H]3CCC=C[C@H]3[C@@H]2c2ccccc2Br)cc1,32µM*,18µM*,x,38%,-11%,2%
O=C(CC1C(=O)NCCN1Cc1ccccn1)NCCc1ccccc1F (stereo unspecified),-1%,-3%,-2%,-11%,4%,6%
N#Cc1c(Cl)nc(N/N=C/c2ccccc2)c(Cl)c1Cl,5µM*,8.9µM*,1%,21%,u,4%
CC(C)(C)OC(=O)N1CCN(C(=O)c2[nH]cnc2C(=O)N[C@@H](Cc2ccccc2)C(=O)OCc2ccccc2)CC1,u,11µM*,-3%,-37%,u,-7%
Cc1nnc(N/N=C/c2ccccc2F)n1N,u,-36%,-7%,-21%,u,-3%
Cc1ccc(C)c(N2N=C(C(=O)Nc3cccc(S(=O)(=O)N4CCCCC4)c3)CCC2=O)c1,x,x,-2%,-22%,-1%,-3%
CCCS(=O)(=O)N1CCC(C(=O)NCCOC)CC1,x,x,x,x,-3%,x
COc1ccc(CNC(=O)C2=C(C)C(=O)OC23CCCCC3)cc1,x,x,x,x,-12%,x
CN(C)c1ccc(/C=N/NC(=O)CNC(=O)/C=C/c2ccco2)cc1,19%,u,-2%,-15%,-4%,1%
COc1ccc(/C(C)=N/NC(=S)NCCc2ccccc2)cc1,1.1µM*,0.28µM*,3%,8%,u,2%
COc1ccc(C(=O)NC(=S)Nc2ccccc2N2CCCCC2)cc1[N+](=O)[O-],1µM*,u,15%,-7%,u,3%
O=C(NC1CCN(C(=S)Nc2ccccc2Cl)CC1)C1CCCCC1,-9%,-14%,-10%,16%,0%,0%
Cc1cccc(CN2CC34CCC(CC3S2(=O)=O)O4)c1 (stereo unspecified),-5%,25%,x,x,x,x
C[C@H](CO)N1C[C@H](C)[C@@H](CN(C)S(=O)(=O)c2ccc(F)cc2)Oc2ccc(NS(=O)(=O)c3ccccc3)cc2C1=O,x,x,x,-4%,u,12%
CCC/C=C(\CCC)C(NS(=O)(=O)c1cccc2cccnc12)c1ccc(-c2ccccc2)cc1 (stereo unspecified),-5%,-24%,x,x,x,x
O=C(Nc1ccon1)c1sc2cc(Cl)ccc2c1Cl,-16%,u,-10%,-28%,3%,-26%
CCOC(=O)c1c(C)[nH]c(C2=NNC(=Nc3ccc(OCC)cc3)SC2)c1C,u,u,5%,-38%,-1%,-7%
CCN(c1ccccc1)S(=O)(=O)c1ccc(Cl)c(NC(=O)COC(=O)c2cc(O)c3ccccc3c2O)c1,13µM*,10µM*,-23%,x,u,x
COc1ccc(C(=O)OC(C)C(=O)NC(C)CCc2ccccc2)c(OC)c1 (stereo unspecified),2%,28%,11µM*,u,-1%,-2%
Cc1n[nH]c(=O)n(N=Cc2cccs2)c1=O,x,x,x,-14%,x,x
COC(=O)c1cccc(NC(=O)NC(=O)c2ccccc2Cl)c1,-13%,u,0%,-27%,u,1%
CN1CCN(c2ncc3nc(-c4ccc(Cl)cc4)c(=O)n(C4CC4)c3n2)CC1,-13%,14%,x,x,x,x
CCNC(=S)N/N=C1\CCCCc2ccccc21,4µM*,1.1µM*,14%,21%,u,10%
SMILES,Gal4-VP16 FLuc,RORg inh,Mito fusion yeast,Integrin act MD,BCR signal inh,uPA generation
COc1ccc(C(=O)NN=C(Cc2ccccc2)Cc2ccccc2)cc1OC,u,11µM*,-3%,-11%,u,-4%
O=C(CCN1C(=O)c2ccccc2C1=O)C1=NN[C@@H]2C(=O)N(c3ccc4c(c3)OCCO4)C(=O)[C@H]12,-11%,5%,0%,u,-1%,7%
Cc1ccc(C2=[N+]([O-])C3(CCCCC/C3=N\NC(N)=S)N(O)C2(C)C)o1 (stereo unspecified),2.2µM*,1.6µM*,-1%,x,3%,x
C/C(=N\Nc1ccccc1Cl)c1ccc(-n2ccnc2)cc1,28%,8.9µM*,-17%,1%,-7%,1%
CCOC(=O)Nc1ccc2c(c1)N(C(=O)CCN(CC)CC)c1ccccc1CC2,-16%,-2%,-1%,5%,u,-2%
CN(C)C(=S)Nc1nc2ccccc2s1,1.3µM*,0.5µM*,12%,12%,u,6%
COc1ccc(/C=C/C(=O)c2ccc(O)cc2)cc1,7.1µM*,2.5µM*,2%,-18%,u,u
CCOC(=O)c1c(NC(=O)CN(CC)CC)sc2c1CCC2,u,13µM*,-4%,-25%,5%,5%
CC(C)(C)NC(=S)NNC(=O)c1ccccc1Cl,1.4µM*,0.45µM*,-5%,-11%,u,-3%
COc1ccc(C(=O)CSc2nc3ccccc3n2CC(=O)c2ccccc2)cc1,-4%,-10%,2%,11%,4%,-1%
Cc1onc(-c2ccccc2)c1C(=O)N/N=C/c1cn(C)c2ccccc12,u,11µM*,10%,-30%,u,5%
Cc1ccc(C(=O)O/N=C/c2c(N3CCOCC3)n(C)c3ccccc23)cc1,3.5µM*,1.1µM*,-6%,-30%,-5%,x
Cc1cccc(Nc2cc(Cl)nc(SCC(=O)O)n2)c1C,1%,-3%,x,x,x,x
COc1cc(C(=O)O[C@@H]2CC3CC[C@]2(C)C3(C)C)ccc1O,-19%,-6%,x,x,x,x
Cc1nc2ccc(NC(=O)c3ccc4ccccc4n3)cc2s1,15%,2%,4µM*,u,7%,10%
O=C(N/N=C/c1c[nH]c2ccccc12)C1COc2ccccc2O1 (stereo unspecified),-20%,-37%,-2%,10%,u,u
C/C(=N\NC(=S)NCc1ccccc1)c1ccc2ccccc2c1,4.5µM*,2.5µM*,u,12%,1%,2%
Cc1cc(C)n(CC(O)COc2c(C)cccc2C)n1 (stereo unspecified),13%,-16%,-5%,10%,-1%,-4%
COc1ccc(C(=O)NC(=S)NNC(=O)c2ccc(C)cc2)cc1,x,x,x,8%,x,-25%
NC(=O)c1ccsc1NC(=O)COC(=O)Cc1cccc2ccccc12,4.5µM*,-28%,9%,-37%,u,-8%
